This is a sample that favours compounds with a hit; in the whole collection about 4.2% have one here.
GDH-TPI counter – inhibits GDH-TPI coupling enzymes, artifact for Mtb FBA screen; GDH-TPI coupled enzyme counterscreen, NADH absorbance; inhibition, % at 4.8 µM; hit rate 1.2% among 360,000
RecA splice inh – blocks M. tuberculosis RecA intein splicing; P9WHJ3; cell-free RecA intein splicing, fluorescence; inhibition, % (no concentration beside the values); hit rate 0.75% among 290,000; in the data active = inhibition above about 30%; inconclusive = no clear call, values can overlap the other calls
Mtb bLac sens – beta-lactam sensitization of Mtb H37Rv. M. tuberculosis H37Rv growth with meropenem, percent inhibition. inhibition, % at 25 µM. hit rate 0.27% among 330,000; call rule not given here;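 also: growth measured after seven days incubation then overnight dye step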
FBA Mtb inh – inhibits M. tuberculosis FBA enzyme; purified M. tuberculosis FBA, fluorescence read-out; inhibition, % at 1 µM; hit rate 2.3% among 360,000; AID 588726; in the data active = inhibition above about 27%
Target sequence (P9WQA3 whole entry, looked up): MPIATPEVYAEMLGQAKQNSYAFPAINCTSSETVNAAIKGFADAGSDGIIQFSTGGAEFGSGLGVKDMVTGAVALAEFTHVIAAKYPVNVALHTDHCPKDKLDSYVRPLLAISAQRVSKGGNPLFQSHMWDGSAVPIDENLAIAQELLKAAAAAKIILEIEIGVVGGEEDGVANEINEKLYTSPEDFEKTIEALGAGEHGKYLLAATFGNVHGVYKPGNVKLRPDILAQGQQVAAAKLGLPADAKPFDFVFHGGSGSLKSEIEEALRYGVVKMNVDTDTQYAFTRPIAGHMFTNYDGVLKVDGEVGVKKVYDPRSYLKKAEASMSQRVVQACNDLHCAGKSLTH
CCHF vOTU inh – CCHFV vOTU protease inhibition; Pep-AMC fluorescence; inhibition, % at 11.5 µM; hit rate 0.55% among 370,000; AID 651958
Each line names hits and unclear results; the compound was inactive in the other large screens. Rule as the data show it, unless noted: active = inhibition above about 30%; inactive = the rest.

COc1ccc(N=CC2=C(O)CCCC2=O)cc1	GDH-TPI counter 37.0
COC(=O)c1c(-c2ccc(OC)cc2)c2c(c3c4cc(F)ccc4n(S(=O)(=O)c4ccc(C)cc4)c13)C(=O)N(C)C2	none (no result: GDH-TPI counter, RecA splice inh, Mtb bLac sens, FBA Mtb inh)
CN1CCN(CCCNC(=O)c2ccc3c(c2)N(Cc2ccc(F)cc2)CCS3)CC1	FBA Mtb inh 159
Cc1ccc(-c2nnc(Nc3ccc(C(=O)N(C)C)cc3)c3ccccc23)cc1S(=O)(=O)NC(C)(C)CO	GDH-TPI counter 37
Nc1nc(SCC(=O)N2N=C3/C(=C/c4ccco4)CCCC3C2c2ccco2)n[nH]1 (configuration not stated)	GDH-TPI counter 34.8
C[C@@]12C[C@@H]3C(=O)N(Cc4ccccc4)CC(=O)N3[C@@H]1N(S(=O)(=O)c1ccccc1)c1ccccc12	none (no result: GDH-TPI counter, RecA splice inh, Mtb bLac sens, FBA Mtb inh)
COc1ccc(OC)c(N=CC2=C(O)CC(C)(C)CC2=O)c1	GDH-TPI counter 38.5
CCC1(C)Cc2ccccc2-c2nc3n(c(=O)c21)CCCCC3 (configuration not stated)	none
COc1cc(/C=C(/C#N)C(=O)c2c(C)[nH]c3ccccc23)ccc1OCC#N	GDH-TPI counter 38
COc1ccc(C2CC(=O)C(c3cccc(OC)c3)=CN2Cc2ccccc2)cc1 (configuration not stated)	none (no result: GDH-TPI counter, RecA splice inh, Mtb bLac sens, FBA Mtb inh)
CCn1c(=O)c2cc(C(=O)N(C)c3ccccc3F)sc2c2ccccc21	none (no result: Mtb bLac sens)
O=C(CCc1ccccc1)N[C@H]1[C@H](OCc2ccccc2)CCC[C@@]12C(=O)N(Cc1ccccc1)c1ccc(-c3cnccn3)cc12	none (no result: GDH-TPI counter, RecA splice inh, Mtb bLac sens, FBA Mtb inh)
COc1cc(/C=N/NC(=O)c2sc(N)c(C#N)c2C)ccc1O	GDH-TPI counter 60.7
COc1ccc(Cn2c(O)c(/C=N/NC(=O)c3ccccc3)c(=O)[nH]c2=O)cc1	GDH-TPI counter 35
CSc1c(C#N)c(N)nc2sc(C(=O)c3ccccc3)c(N)c12	GDH-TPI counter 46
CC(C)Oc1ccc(CNC(=O)c2ccc3c(c2)N(C)CCS3)cc1	FBA Mtb inh 140
CCOC(=O)[C@]12CCCCC/C=C\1N(CCc1ccc(Cl)cc1)C(=O)[C@H]2CC(=O)NCCCN1CCCC1=O	none (no result: GDH-TPI counter, RecA splice inh, Mtb bLac sens, FBA Mtb inh)
CC(C)(C)c1ccc(C(=O)N/C(=C\c2cccc([N+](=O)[O-])c2)C(=O)Nc2cccc(C(=O)O)c2)cc1	none
Cc1c(C)c2ccc(O)c(CN3CCCC3)c2oc1=O	FBA Mtb inh active
COc1ccccc1-c1cccc2nccn12	FBA Mtb inh 128 (no result: RecA splice inh, Mtb bLac sens)
CCc1nc(N2CCOCC2)c(C#N)c2c1COC(C)(C)C2	FBA Mtb inh 46
O=C(OCC(=O)N1CCC(Cc2ccccc2)CC1)c1ccccc1O	none (no result: RecA splice inh)
CCOC(=O)C1=C(C)NC(SC)=C(C#N)C1CC(C)C (configuration not stated)	GDH-TPI counter 32.4
CCOc1ccccc1OCC(=O)Nc1nc2ccccc2[nH]1	none
Brc1ccc(/C=N/Nc2nc3ccccc3o2)cc1	none
COCCN1C=C(C(=O)OC)C(c2ccccc2Cl)C(C(=O)OC)=C1	FBA Mtb inh active
C/C(=C/CCC(C)[C@H]1CC[C@@]2(C)C3=C(CC[C@]12C)[C@@]1(C)CCC(=O)C(C)(C)[C@@H]1CC3)C(=O)O (some centres not stated)	RecA splice inh 42
COC(=O)[C@H](C(C)C)N1Cc2nnn(Cc3ccccc3)c2-c2ccccc2S1(=O)=O	none (no result: GDH-TPI counter, RecA splice inh, Mtb bLac sens, FBA Mtb inh)
Clc1ccc2c(SCC3CO3)c3ccccc3nc2c1 (configuration not stated)	FBA Mtb inh 121.7 (no result: RecA splice inh, Mtb bLac sens)
CC1(C)CCc2cc(-c3ccnc(=S)[nH]3)ccc2O1	none
O=C(Nc1nncs1)Oc1ccccc1	none
COc1ccc(-c2nc(C#N)c(NCC3CCCO3)o2)cc1OC (configuration not stated)	FBA Mtb inh 180.2
Cc1ccc(S(=O)(=O)N(C)[C@H]2C[C@H]3c4cc(N5CCOCC5)ccc4CCN3C[C@H]2[C@H](C)O)cc1	none (no result: GDH-TPI counter, RecA splice inh, Mtb bLac sens, FBA Mtb inh)
O=C(Nc1ccc(C(=O)O)cc1)/C(=C\c1ccc2c(c1)OCO2)NC(=O)c1ccccc1	GDH-TPI counter 36
CCOC(=O)N1CCN(C(=O)CCSc2ccccc2)CC1	FBA Mtb inh 123
N#C/C(=C\c1ccccc1C(F)(F)F)C(=O)Nc1ccccc1	none
Cc1ccc2[nH]c3c(c2c1)CCCC3=O	none
CCOc1ccc(-n2c(SCC(=O)Nc3ccc4c(c3)c3ccccc3n4CC)nnc2-c2cccnc2)cc1	none (no result: GDH-TPI counter, RecA splice inh, Mtb bLac sens, FBA Mtb inh)
Cc1c(O)c(CN2CCCCC2)cc2c3c(c(=O)oc12)CCC3	FBA Mtb inh active
O=C(Cc1ccc([N+](=O)[O-])cc1)c1ccc(O)cc1O	GDH-TPI counter 50.6
CC(=O)CC[C@@H]1CC[C@]2(CCCN(C(=O)C3CCCC3)C2)O1	none (no result: GDH-TPI counter, RecA splice inh, Mtb bLac sens, FBA Mtb inh)
CCCCNc1c(-c2ccc(SC(C)CC)cc2)nc2cnccn12 (configuration not stated)	FBA Mtb inh 40 (no result: RecA splice inh, CCHF vOTU inh)
COc1ccc(-n2c(/C=C(\C)O)nc(=O)c3c(C)cc(C)nc32)cc1	GDH-TPI counter 59
CC(C)(O)c1ccccc1CC[C@@H](SCC1(CC(=O)O)CC1)c1cccc(/C=C/c2ccc3ccc(Cl)cc3n2)c1	GDH-TPI counter 31 (no result: CCHF vOTU inh)
CC1CN(Cc2cc(=O)oc3cc(O)c(Cl)cc23)CC(C)O1 (configuration not stated)	FBA Mtb inh active
COc1cc(/C=C2\SC(=O)NC2=O)ccc1Oc1ccc([N+](=O)[O-])cn1	GDH-TPI counter 36
COc1ccc(Cn2c(O)c(/C=N/NC(=O)c3ccncc3)c(=O)[nH]c2=O)cc1	GDH-TPI counter 42
CCOC(=O)c1c(C)oc2c1C(=O)c1ccccc1C2=O	RecA splice inh 59
Cc1cc(C)nc(SCC(=O)c2cc3ccccc3oc2=O)n1	none
c1csc(-c2nc3nc4ccccc4nc3n2Cc2ccc3c(c2)OCO3)c1	none (no result: RecA splice inh)
CCN(CC)CCC(=O)Nc1cccc2c1C(=O)c1ccccc1C2=O	none
Cc1ccc(-c2ccc(/C=N/n3cnnc3)o2)cc1Cl	GDH-TPI counter 36
CCn1c2ccccc2c2cc(C=NNC(=O)c3ccoc3C)ccc21	none (no result: GDH-TPI counter, RecA splice inh, Mtb bLac sens, FBA Mtb inh)
COc1cc(N2Cc3ccccc3C2)ccc1C=O	GDH-TPI counter 33.6
CCCOc1cccc(C(=O)Nc2cccc(NC(=O)c3ccco3)c2)c1	none
Cc1ccccc1/C=C/c1nc2ccccc2c(=O)[nH]1	GDH-TPI counter 33.5
CCN(CC)C(=O)CC[C@H]1CC[C@]2(CCCN(Cc3ccc(N(C)C)cc3)C2)O1	none (no result: GDH-TPI counter, RecA splice inh, Mtb bLac sens, FBA Mtb inh)
O=C(CC(=O)c1ccccc1)CS(=O)(=O)c1ccccc1	GDH-TPI counter 41 (no result: RecA splice inh, Mtb bLac sens)
C#CCNC(=O)C[C@@H]1C(=O)N(CC=C)C2=CCCCC[C@]21C(=O)OC	none (no result: GDH-TPI counter, RecA splice inh, Mtb bLac sens, FBA Mtb inh)
COc1ccc(-n2nc3cc(C)c(NC(C)=O)cc3n2)cc1	FBA Mtb inh 113.9 (no result: RecA splice inh)
N#Cc1nc(-c2ccccc2F)oc1N1CCN(C(=O)c2ccco2)CC1	FBA Mtb inh 115
COc1ccc(C(=O)Nc2ccccc2)cc1NC(=O)c1cccs1	none
O=C(Nc1ccc2c(c1)OCCO2)N1CCN(Cc2ccccc2)CC1	GDH-TPI counter 31.7
Cn1cc(/C=N/NC(=O)c2ccccc2O)c2ccccc21	GDH-TPI counter 59
Cc1cc(C(=O)Nc2nnc(C3CCCCC3)s2)no1	none
